A selection: hits, their analogues and other compounds. The true share with any hit is near 0.28%.
mcGAS lum: mouse cGAS inhibition by luminescence. recombinant cGAS, Kinase-Glo ATP depletion luminescence. Q8C6L5. actives 0.15% (n = 160,000). inhibition, % at 12.5 µM;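 note: 0% = negative control wells and 100% = reference inhibitor with no enzyme activity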
Target sequence (Q8C6L5 whole entry, looked up): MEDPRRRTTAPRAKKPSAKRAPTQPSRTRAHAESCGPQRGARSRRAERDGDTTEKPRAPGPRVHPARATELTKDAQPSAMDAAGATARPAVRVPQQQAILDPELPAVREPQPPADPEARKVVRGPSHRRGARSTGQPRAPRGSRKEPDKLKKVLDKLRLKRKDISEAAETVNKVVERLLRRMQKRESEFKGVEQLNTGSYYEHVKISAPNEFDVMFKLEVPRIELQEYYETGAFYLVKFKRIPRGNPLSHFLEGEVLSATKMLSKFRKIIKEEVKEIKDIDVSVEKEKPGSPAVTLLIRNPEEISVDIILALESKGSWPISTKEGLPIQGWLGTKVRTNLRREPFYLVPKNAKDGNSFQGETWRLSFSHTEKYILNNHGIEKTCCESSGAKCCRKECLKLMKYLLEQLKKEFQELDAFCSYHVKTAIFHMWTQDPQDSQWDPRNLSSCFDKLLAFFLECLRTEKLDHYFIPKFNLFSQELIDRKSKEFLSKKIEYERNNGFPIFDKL
NPYLR7 agonist: activates Aedes aegypti NPYLR7 receptor. HEK293T NPYLR7/Galpha15, GCaMP6s calcium fluorescence. activation, % at 10 µM. actives 0.15% (n = 270,000). AID 1259423; in the data active = activation above about 40%;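 note: 0% = vehicle and 100% = reference agonist at the receptor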
hcGAS lum: human cGAS inhibition; recombinant h-cGAS, ATP depletion, Kinase-Glo luminescence; inhibition, % at 12.5 µM; actives 0.081% (n = 290,000); AID 1259398;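 note: 0% = vehicle reaction and 100% = reaction without DNA for no activity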
Numbers without * were called inactive; . = no result given; + = active, no number; ! = not confirmed by another sample. Cut-off read from the data, not from the text of the source, unless noted: active = inhibition above about 40%; inactive = the rest.

SMILES	mcGAS lum	NPYLR7 agonist	hcGAS lum
Cc1cc(NCCc2ccc(Cl)cc2Cl)n2ncnc2c1	-14	-1	-8
COCCN(Cc1ccc(OC)cc1)CC(O)COC(C)C (stereo unspecified)	-5	45	-3
CC(=O)N[C@H]1C[C@@H](CCn2nc(C)cc2C)O[C@@H](CCc2ccccc2)C1	.	14	-6
C=CCN1C(=O)/C(=C\c2ccc(O)cc2)SC1=S	-6	55*	-7
COCCNc1cc(-c2ccc(-c3ccon3)s2)c2cc[nH]c2n1	-8	5	-3
C=CCC1=CC(=Cc2c(N)n3nc(Cc4cccs4)sc3nc2=O)C=C(OC)C1=O	.	95*	2
COc1ccc(OC)c(CCNc2nc3cnc(-c4ccc5c(c4)OCO5)cc3n2C)c1	15	71*	-7
CCN1CCN(C2=CC3=CC(=C(C#N)C#N)CCC3CC2)CC1 (stereo unspecified)	-3	+	-9
CC1=C(CCC2(C)OC(=O)N(C)C2(C)O)C(C)(C)CCC1 (stereo unspecified)	-2	.	-7
N#CC(C#N)=C1C=C2C=C(N3CCc4ccccc4C3)CCC2CC1 (stereo unspecified)	.	87*	-4
CCOC(=O)c1sc(NC(=O)c2cc(C)no2)nc1C	-4	6	0
CSCc1ccc(C(=O)N2CCN(S(=O)(=O)c3ccc4c(c3)CCCC4)CC2)cc1	.	0	-4
COc1ccc(CNC(=O)c2sc3nc4c(c(C(F)(F)F)c3c2N)CN(C(C)=O)CC4)cc1	.	-7	-5
Brc1ccsc1/C=C/c1cccs1	.	-4	-9
COc1cc(C=NN2C(=O)CSC2=S)cc(Br)c1O	-2	20	-10
COCCN(Cc1ccc(C)cc1)CC(O)COCC(C)C (stereo unspecified)	90*	18	1
CCCc1[nH]n(-c2ccc(Cl)cc2)c(=O)c1/C=C1\NC(=O)N(Cc2cccc(C)c2)C1=O	-7	9	-4
Cc1ccc(-c2nc(C=Nc3ccc(C(=O)N(C)c4ccccc4)cc3)c(O)o2)cc1	.	-4	1
CCN(CC)S(=O)(=O)c1ccc(N(C)C)c(NS(=O)(=O)c2c(C)cc(C)cc2C)c1	-7	2	-7
COC(C)CCOC(=O)c1cc(C(C)C)[nH]n1 (stereo unspecified)	.	-5	-16
CC(C)(C)c1ccc(S(=O)(=O)Nc2cc(Sc3ncn[nH]3)c(O)c3ccccc23)cc1	14	-7	-8
COCC1CCCN(C(=O)C2CCN(c3nc(C)c4ccccc4n3)CC2)C1 (stereo unspecified)	.	17	-7
COC(=O)c1c(C)cc(OC(=O)c2c(C)cc(O)c(C=O)c2O)c(C)c1O	-4	.	-4
COc1ccc(C(=O)Nc2c(C)nc3scc(C)n3c2=O)c(OC)c1	-8	11	-10
CC(=O)C1=C(C)Nc2ncnn2C1c1ccco1 (stereo unspecified)	.	6	-3
SMILES	mcGAS lum	NPYLR7 agonist	hcGAS lum
COc1ccc2nc(NC(=O)/C=C/c3ccc(Br)cc3)sc2c1	-6	-6	5
Nc1nc(Cl)nc2c1ncn2[C@@H]1O[C@H](CO)[C@@H](O)[C@H]1O	.	76*	1
CN(CC(=O)Nc1sc2c(c1C#N)CCCC2)Cc1ccc(Br)s1	.	-7	1
O=c1[nH]c2cc(Cl)c(Br)cc2o1	42*	-3	24
CCOc1ccc(NC(=O)CC(C)O)cc1 (stereo unspecified)	.	-4	-3
CC1C(=O)c2cccc3c(=O)n(-c4ccccc4)c(O)c(c23)C1=O (stereo unspecified)	.	83*	4
Cc1ccc(-c2csc3nc(-c4ccc(C)n(C)c4=O)[nH]c(=O)c23)s1	.	6	-8
CSc1nnc2c(n1)OC(c1ccc(OC(=O)c3ccc(Br)cc3)cc1)Nc1ccccc1-2 (stereo unspecified)	-5	46*	-3
N#CC(=CC=Cc1ccco1)C(N)=S	79*	6	61*
COc1cc(CSc2nnc(NC(=O)C3CCC3)s2)cc(OC)c1	83*	35	-6
O=[N+]([O-])c1ccc(OC2=NS(=O)(=O)c3cc([N+](=O)[O-])ccc32)cc1	-5	9	-8
O=C1C(=Cc2ccc(OC(F)F)cc2OC(F)F)Oc2cc(O)ccc21	.	41*	-5
O=C(O)c1ccc(COc2cccc(Cl)c2)s1	.	-1	-4
CC(C)c1nc(CN2CCC(CNC(=O)C(C)(C)C)CC2)co1	.	0	-6
O=[N+]([O-])c1cc(S(=O)(=O)Nc2cc(Cl)ccc2F)ccc1F	.	40*	-2
CCN(CC)c1ccc(/C=C2/SC(=S)N(CC(=O)O)C2=O)cc1	0	42*	1
O=C(O)CCc1cccs1	.	1	-3
O=C(NCCN1CCCCC1)c1ccc(CSc2nc(Cl)cc(N3CCCC3)n2)cc1	-4	5	-6
O=C(CCc1ncc(-c2ccc(F)cc2)o1)NCC(=O)Nc1ccccc1Br	-3	2	1
COC(=O)Cn1c(=NC(=O)c2cc(C)no2)sc2cc(F)ccc21	-12	7	-7
CSc1ccc(C2CC(c3cccs3)=Nc3ncnn32)cc1 (stereo unspecified)	.	124*	-5
CC(C)C(C(=O)O)N1C(=O)/C(=C/c2ccc(O)cc2)SC1=S (stereo unspecified)	-5	68*	-3
Cc1oc(-c2ccccc2NS(=O)(=O)c2cccc(F)c2)nc1CNC(=O)CC(C)C	.	5	-5
CCOc1ccc(CC(=O)Oc2coc(CSc3nc(C)cc(C)n3)cc2=O)cc1	63*	-16	0
Oc1ccccc1C(Nc1ccccn1)c1ccc2cccnc2c1O (stereo unspecified)	.	2	6
SMILES	mcGAS lum	NPYLR7 agonist	hcGAS lum
COC(=O)C1=C(C)NC(C)=C(C(=O)OCC(C)C)C1c1ccccc1[N+](=O)[O-] (stereo unspecified)	58*	-6	5
CCOc1cc(C=C2N=C(c3ccc(Cl)cc3)OC2=O)ccc1OCC(=O)N(C)C	-8	18	-8
NS(=O)(=O)c1ccc(CCN2C(=O)c3cccc4cccc(c34)C2=O)cc1	-2	-4	1
COCCOc1ccc(NC(=O)N(C)C(C)C2(C)CC2)cn1 (stereo unspecified)	-15	134*	-7
CCC1CN(C(=O)c2cc(C(C)C)no2)CCC(=O)N1Cc1ccccc1 (stereo unspecified)	0	2	-4
O=C(CCl)Nc1ccc2c(c1)C(=O)c1ccccc1C2=O	57*	2	2
Cc1nc2ncccn2c1C(=O)N1CCC(n2cc(CC(C)C)nn2)CC1	-14	-5	-1
O=C(CCn1c(Cc2c(Cl)cccc2Cl)nc2ccccc21)NCCN1CCCC1	0	.	46*
COc1ccc(C=C(C#N)C(=O)c2ccc(OC)cc2)cc1	38	1	3
CC1=C(C(=O)OCC(C)C)C(c2ccccc2[N+](=O)[O-])NC(=O)N1C (stereo unspecified)	-5	-1	-7
Cn1ncc(N2CCC(C(=O)N3CCCCCC3)CC2)cc1=O	-5	.	-7
NS(=O)(=O)c1ccc(NN=C2CC3CC=CC23)c([N+](=O)[O-])c1 (stereo unspecified)	.	-7	-6
[O]=[V]([OH])([OH])[OH]	-9	-7	-10
O=C(NCCC12CC3CC(CC(C3)C1)C2)c1ccc2c(=O)n3c(nc2c1)CCCCC3	.	6	3
CCOC(=O)C(C#N)=CNc1nc(C(C)=O)cs1	64*	4	53*
COc1ccc(OC)c(CCNc2nc3cnc(-c4cccc5ccccc45)cc3n2C)c1	-7	59*	-6

Compound activity deposited in PubChem by Fisher Drug Discovery Resource Center.
